# In PubChem BioAssay:
# Test: glutamate transport activators, MN-1 cells, MN-1 cell line (AID 1612);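 also: tested at 1 µM final; 0% = mean of DMSO vehicle wells on each plate; positive means more glutamate uptake than control and negative means less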
# Settings: MN-1 motor neuron cells, stronger effect = higher value
row,Compound,glutamate uptake change [%]
1,O=c1[nH]cc(F)c(=O)[nH]1,-1.19
2,CCc1nc(N)nc(N)c1-c1ccc(Cl)cc1,14.1
3,CCc1cccc2c3c([nH]c12)C(CC)(CC(=O)O)OCC3 (stereo not drawn),-3.42
4,Nc1ncn([C@@H]2O[C@H](CO)[C@@H](O)[C@H]2O)c(=O)n1,3.18
5,Cc1ccccc1C(OCCN(C)C)c1ccccc1 (stereo not drawn),36.2
6,Cc1ccc(C)c(OCCCC(C)(C)C(=O)O)c1,0.82
7,NC(=O)c1cnccn1,25.2
8,COC1=CC(=O)C[C@@H](C)[C@]12Oc1c(Cl)c(OC)cc(OC)c1C2=O,-9
9,CO[C@@]1(NC(=O)Cc2cccs2)C(=O)N2C(C(=O)O)=C(COC(N)=O)CS[C@@H]21,-21.4
10,OCCN1CCN(CCCN2c3ccccc3Sc3ccc(C(F)(F)F)cc32)CC1,-9.51
11,CN(C)CCOC(c1ccc(Cl)cc1)c1ccccn1 (stereo not drawn),21.1
12,Cc1onc(-c2c(Cl)cccc2Cl)c1C(=O)N[C@@H]1C(=O)N2[C@@H]1SC(C)(C)[C@@H]2C(=O)O,-10.2
13,NS(=O)(=O)c1cc(C2(O)NC(=O)c3ccccc32)ccc1Cl (stereo not drawn),-2.06
14,Cc1ccc(-c2cc(C(F)(F)F)nn2-c2ccc(S(N)(=O)=O)cc2)cc1,-10.9
15,O=S(=O)(O)CCS,-0.24
16,COc1ccc(OC)c(C(O)CNC(=O)CN)c1 (stereo not drawn),-11.6
17,Cn1cnc([N+](=O)[O-])c1Sc1ncnc2nc[nH]c12,-23.5
18,c1ccc2[nH]c(-c3cscn3)nc2c1,-14
19,CCCNCC(O)COc1ccccc1C(=O)CCc1ccccc1 (stereo not drawn),9.21
20,Cc1cn([C@H]2C[C@H](N=[N+]=[N-])[C@@H](CO)O2)c(=O)[nH]c1=O,-23.5
21,COc1ccccc1OCC(O)COC(N)=O (stereo not drawn),-5.42
22,OC(CCN1CCCC1)(c1ccccc1)C1CCCCC1 (stereo not drawn),2.81
23,O=C1C(CCS(=O)c2ccccc2)C(=O)N(c2ccccc2)N1c1ccccc1 (stereo not drawn),-6.33
24,COC(=O)Nc1nc2ccc(C(=O)c3ccccc3)cc2[nH]1,-29.4
25,NCc1ccc(S(N)(=O)=O)cc1,-7.14
26,Clc1ccc2c(c1)C(N1CCNCC1)=Nc1ccccc1O2,35.9
27,CC(C)(C)NCC(O)COc1cccc2c1C[C@H](O)[C@H](O)C2 (stereo partly drawn),-4.44
28,NS(=O)(=O)c1cc2c(cc1Cl)NC=NS2(=O)=O,4.54

# Test: GFP-Q80 aggregate reduction, neuronal-like cells, cell-based, NGF-treated PC12, GFPQ80 (AID 1614);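 also: lower means fewer inclusions and 0 means no inclusions at all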
# Settings: PC12 NGF-treated GFP-polyQ80 inclusion reduction
row,Compound,inclusion score
1,O=c1[nH]cc(F)c(=O)[nH]1,2
2,CCc1cccc2c3c([nH]c12)C(CC)(CC(=O)O)OCC3 (stereo not drawn),2
3,Cc1ccccc1C(OCCN(C)C)c1ccccc1 (stereo not drawn),2
4,Cc1ccc(C)c(OCCCC(C)(C)C(=O)O)c1,2
5,NC(=O)c1cnccn1,2
6,COC1=CC(=O)C[C@@H](C)[C@]12Oc1c(Cl)c(OC)cc(OC)c1C2=O,2
7,CO[C@@]1(NC(=O)Cc2cccs2)C(=O)N2C(C(=O)O)=C(COC(N)=O)CS[C@@H]21,2
8,CN(C)CCOC(c1ccc(Cl)cc1)c1ccccn1 (stereo not drawn),2
9,Cc1onc(-c2c(Cl)cccc2Cl)c1C(=O)N[C@@H]1C(=O)N2[C@@H]1SC(C)(C)[C@@H]2C(=O)O,2
10,NS(=O)(=O)c1cc(C2(O)NC(=O)c3ccccc32)ccc1Cl (stereo not drawn),2
11,O=S(=O)(O)CCS,2
12,COc1ccc(OC)c(C(O)CNC(=O)CN)c1 (stereo not drawn),2
13,Cn1cnc([N+](=O)[O-])c1Sc1ncnc2nc[nH]c12,2
14,c1ccc2[nH]c(-c3cscn3)nc2c1,2
15,CCCNCC(O)COc1ccccc1C(=O)CCc1ccccc1 (stereo not drawn),2
16,Cc1cn([C@H]2C[C@H](N=[N+]=[N-])[C@@H](CO)O2)c(=O)[nH]c1=O,2
17,COc1ccccc1OCC(O)COC(N)=O (stereo not drawn),2
18,OC(CCN1CCCC1)(c1ccccc1)C1CCCCC1 (stereo not drawn),2
19,O=C1C(CCS(=O)c2ccccc2)C(=O)N(c2ccccc2)N1c1ccccc1 (stereo not drawn),1.5
20,NCc1ccc(S(N)(=O)=O)cc1,2
21,CC(C)(C)NCC(O)COc1cccc2c1C[C@H](O)[C@H](O)C2 (stereo partly drawn),2
22,NS(=O)(=O)c1cc2c(cc1Cl)NC=NS2(=O)=O,2

# Test: 75Q-TubH aggregate inhibition, S. cerevisiae, yeast (AID 1616)
# Settings: S. cerevisiae 75Q-TubH polyglutamine aggregation suppression; stronger effect = higher value
row,Compound,aggregation suppression score
1,O=c1[nH]cc(F)c(=O)[nH]1,0.203
2,CCc1nc(N)nc(N)c1-c1ccc(Cl)cc1,0.999
3,CCc1cccc2c3c([nH]c12)C(CC)(CC(=O)O)OCC3 (stereo not drawn),0.918
4,Nc1ncn([C@@H]2O[C@H](CO)[C@@H](O)[C@H]2O)c(=O)n1,1.25
5,Cc1ccccc1C(OCCN(C)C)c1ccccc1 (stereo not drawn),1.25
6,Cc1ccc(C)c(OCCCC(C)(C)C(=O)O)c1,-0.02
7,NC(=O)c1cnccn1,0.921
8,COC1=CC(=O)C[C@@H](C)[C@]12Oc1c(Cl)c(OC)cc(OC)c1C2=O,1.07
9,CO[C@@]1(NC(=O)Cc2cccs2)C(=O)N2C(C(=O)O)=C(COC(N)=O)CS[C@@H]21,0.182
10,OCCN1CCN(CCCN2c3ccccc3Sc3ccc(C(F)(F)F)cc32)CC1,1.51
11,CN(C)CCOC(c1ccc(Cl)cc1)c1ccccn1 (stereo not drawn),1.21
12,Cc1onc(-c2c(Cl)cccc2Cl)c1C(=O)N[C@@H]1C(=O)N2[C@@H]1SC(C)(C)[C@@H]2C(=O)O,1.09
13,NS(=O)(=O)c1cc(C2(O)NC(=O)c3ccccc32)ccc1Cl (stereo not drawn),1.49
14,Cc1ccc(-c2cc(C(F)(F)F)nn2-c2ccc(S(N)(=O)=O)cc2)cc1,0.638
15,O=S(=O)(O)CCS,1.35
16,COc1ccc(OC)c(C(O)CNC(=O)CN)c1 (stereo not drawn),1.16
17,Cn1cnc([N+](=O)[O-])c1Sc1ncnc2nc[nH]c12,1.11
18,c1ccc2[nH]c(-c3cscn3)nc2c1,0.142
19,CCCNCC(O)COc1ccccc1C(=O)CCc1ccccc1 (stereo not drawn),0.81
20,Cc1cn([C@H]2C[C@H](N=[N+]=[N-])[C@@H](CO)O2)c(=O)[nH]c1=O,1.12
21,COc1ccccc1OCC(O)COC(N)=O (stereo not drawn),1.52
22,OC(CCN1CCCC1)(c1ccccc1)C1CCCCC1 (stereo not drawn),1.66
23,O=C1C(CCS(=O)c2ccccc2)C(=O)N(c2ccccc2)N1c1ccccc1 (stereo not drawn),0.341
24,COC(=O)Nc1nc2ccc(C(=O)c3ccccc3)cc2[nH]1,0.598
25,NCc1ccc(S(N)(=O)=O)cc1,1.05
26,Clc1ccc2c(c1)C(N1CCNCC1)=Nc1ccccc1O2,1.13
27,CC(C)(C)NCC(O)COc1cccc2c1C[C@H](O)[C@H](O)C2 (stereo partly drawn),1.12
28,NS(=O)(=O)c1cc2c(cc1Cl)NC=NS2(=O)=O,1.42
